High-throughput results from PubChem.
Only some compounds are listed: those with a hit (about 21% of all), similar ones and a draw of the others.
Shiga toxin inh: A qHTS for Small Molecule Inhibitors of Shiga Toxin. Vero cells, Shiga toxin protein synthesis inhibition reporter. inhibition, % at 38.7 µM. 290,000 compounds, 9.2% hits. AID 2315, 2010; in the data active means inhibition mostly above about 28%, no sharp cut-off; inactive means mostly below about 43%; further: 0% is about no effect
Pf growth 48h: Primary qHTS for delayed death inhibitors of the malarial parasite plastid, 48 hour incubation; P. falciparum luciferase growth in erythrocytes, 48 h; Potency, µM (highest dose often 28.7 µM), for the others: at the highest dose activity change, negative = inhibition, hits mostly inhibitors; 310,000 compounds, 5.9% hits; further: potency means the concentration at half of the fitted maximal effect; on the % scale 0 is the no-effect control and ±100 the full control effect
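A one-generation exposure of luciferase-tagged malaria parasites in RPMI 1640/Albumax erythrocyte culture, 37 C and 5% CO2. Inhibition is inferred from decreased luminescence after adding detection reagent.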
Cycloheximide cs: Cycloheximide Counterscreen for Small Molecule Inhibitors of Shiga Toxin. cell reporter, cycloheximide protein synthesis inhibition counterscreen. max response, %. 300,000 compounds, 12% hits. AID 2314, 2010; in the data active means max response mostly above about 13%, no sharp cut-off; inactive means mostly below about 14%; further: read at 38.3 µM for the half of the compounds with a filed dose; 0% is about no effect
HCV inhibitor: qHTS Assay for Inhibitors of Hepatitis C Virus (HCV) | Huh7.5.1 HCVcc-Cre infection, luciferase reporter, 44 h | Potency, µM (top dose mostly 41.8 µM), for inactives: at the highest dose activity change, negative = inhibition, hits mostly inhibitors | 340,000 compounds, 3.4% hits; further: potency means the concentration at half of the fitted maximal effect; on the % scale 0 is the no-effect control and ±100 the full control effect
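Seed cells (1,000/well) for 4 h; treat with compound and infect with HCVcc-Cre, moi about 0.5. Incubate 44 h, then detect luciferase activity.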
Pf growth 96h: Primary qHTS for delayed death inhibitors of the malarial parasite plastid, 96 hour incubation | AID 504834, 2011 | Potency, µM (titrated, usually from 28.7 µM), inactives show top-dose activity change, negative = inhibition, most hits filed as inhibitors | 320,000 compounds, 6.9% hits | P. falciparum luciferase reporter growth, 96 h; further: potency means the concentration at half of the fitted maximal effect; on the % scale 0 is the no-effect control and ±100 the full control effect
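Delayed-death screen, second-generation endpoint: infected erythrocytes, 2% hematocrit, 0.05% parasitemia final; 96 hours at 37 C, 5% CO2; luciferase detection reagent; luminescence decrease equals reduced growth.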
HCMV antiviral: qHTS Assay for inhibitors of the human cytomegalovirus (HCMV). HFF cells, HCMV-luciferase reporter, 72 h; hits give low values. activity change, negative = inhibition, % at 57.5 µM. 410,000 compounds, 4.5% hits. AID 1259415, 2018; in the data active means activity change below about -60%; inconclusive means no clear call, values can overlap the other calls; inactive means above about -39%; further: on the % scale 0 is the no-effect control and ±100 the full control effect
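Luciferase read-out from HCMV-luciferase-infected HFFs (MOI 1 PFU/cell) 72 h post infection at 37C; compounds added after 16 h cell attachment; activity normalized between buffer-only basal and Salinomycin (10uM) inhibitor controls.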
Starred values were filed as active, the others as inactive; i = inactive; ? = inconclusive; . = not tested or not shown; [ ] = remark or other dose. Unless noted, the call rests on the fitted dose curve; in most records, active means well fitted inhibition curve with a large enough effect; inconclusive means small, poorly fitted or top-dose-only effect, or another doubt; inactive means no such curve, though single readings can be large or run the other way.

SMILES	Shiga toxin inh	Pf growth 48h	Cycloheximide cs	HCV inhibitor	Pf growth 96h	HCMV antiviral
CC1=C(c2ccc(C(C)C)cc2)S(=O)(=O)N=C1N1CCN(c2ccccc2F)CC1	.	.	.	.	.	-62*
COC(=O)CSc1nc2ncc(Cl)cc2[nH]1	-6	25%	-1	2%	13µM*	45
COc1ccccc1C(=O)C1CCCN(C(=O)CSc2ccccn2)C1 (stereo unspecified)	4	6%	-1	5%	10µM*	-19
O=C1NN(c2ccccc2)C(=O)/C1=C/c1coc2ccccc2c1=O	54*	91%	81*	?	?	13
CC(=O)Oc1ccc2c(C)cc(=O)oc2c1C(=O)c1ccccc1	-15	1%	-4	21%	18%	28
COc1ccc(C2C(=O)N(C3CCCCC3)CC(=O)N2CCc2ccc(C)cc2)cc1OC (stereo unspecified)	.	.	.	.	.	6
CCc1cccc(NC(=O)CN(C)S(=O)(=O)c2cccs2)c1	71*	22%	24*	9%	?	-21
COc1cc(C=C2C(=O)C=CC2=O)ccc1O	.	.	.	.	.	-88*
CCn1c(=O)c2cc(C(=O)N(C)c3cc(C)ccc3OC)sc2c2ccccc21	-5	13µM*	-1	13µM*	?	0
Cc1cc(C)nc(N2CCN(S(=O)(=O)c3ccc(F)cc3)CC2)n1	7	?	1	3%	?	-23
COc1ccc2oc3ccccc3c(=O)c2c1	14	66%	-3	-8%[8.37 µM]	41%	4
CCOC(=O)c1ccccc1NC(=O)COc1coc(CN2CCc3ccccc32)cc1=O	.	?	.	?	12µM*	5
CCOC(=O)c1c(NC(C)=O)sc2c(OC)c(Br)ccc12	-18	9%	-3	?	.	-24
COCCn1c(-c2ccc(C)cc2)nc2oc3cc(OC)ccc3c(=O)c2c1=O	-4	4.1µM*	-1	-13%	?	37
O=C(NC1CCC(NC(=O)C(F)(F)C(F)F)CC1)C(F)(F)C(F)F (stereo unspecified)	53	.	7	8%	13µM*	66
CCC(=O)Oc1ccc(NC(=O)CSCc2ccccc2)cc1	96*	38%	25*	-1%	27%	-73*
CC(=O)Nc1nc2cc(C(N)=O)ccc2s1	.	8%	.	3%	?	35
COc1ccc(NC(=O)Cn2c(=O)n(-c3ccc(Cl)cc3)c(=O)c3c(C)c(C(=O)N(C)C)sc32)cc1Cl	.	.	.	.	.	24
CC(C)(C)OC(=O)N1CCC(c2c(C(=O)NCC3CCN(C4CCCC4)C3)cnn2-c2ccccc2)CC1 (stereo unspecified)	1	3.7µM*	-4	6%	8%	-26
COc1cccc(NC(=O)C2C3CCC4C(CCC32)C4(Cl)Cl)c1 (stereo unspecified)	40	-24%	15*	-14%	-12%	?
CCc1ccc(OCc2nnc(SCC(=O)NC3CCCCC3)o2)cc1	47*	42%	20	0%	-22%	31
CN[C@H]1CCc2cc(OC)c(OC)c(OC)c2-c2ccc(N(C)CC(OC)OC)c(=O)cc21	-3	.	-1	1%	?	-74*
O=[N+]([O-])c1ccc(S(=O)(=O)N2CCC3(CC2)OCCN3S(=O)(=O)c2cccs2)cc1	.	?	.	11%	?	23
Nc1nc(-c2ccccc2)cc(-c2ccccc2O)n1	16	20%	9	1%	?	-96*
CCN(CC)C(=O)CCCOc1ccc(Cl)cc1Cl	91*	47%	33	11%	-28%	-3
SMILES	Shiga toxin inh	Pf growth 48h	Cycloheximide cs	HCV inhibitor	Pf growth 96h	HCMV antiviral
COc1ccc(C(=O)NNC(=O)c2ccccc2[N+](=O)[O-])cc1Br	17	18%	-2	-21%	18%	-17
CC(=O)N1CCc2c(sc3c2c(=O)n(Cc2ccccc2)c(=O)n3Cc2cccc(Cl)c2)C1	.	.	.	.	.	6
Cn1ncc([N+](=O)[O-])c1C(=O)Nc1ccc(Cl)cc1	-3	35%	-4	-6%	19%	25
CC1CCN(C(=O)COC(=O)c2cc([N+](=O)[O-])ccc2N2CCOCC2)CC1	.	-9%	.	-21%	?	-16
CCCCNC(=O)CCC(=O)Nc1ccc2nc(N3CCN(C)CC3)cc(C)c2c1	5	-6%	7	12%	4%	-34
COc1ccc2c(c1)C(n1c(C)ccc1C)C(=O)N2C (stereo unspecified)	.	.	.	.	.	-6
COc1ccc(CC(=O)N2CCN(C(=O)Cc3ccc(OC)cc3)CC2)cc1	-8	-28%	-2	6%	3.3µM*	26
COC(=O)c1ccc2c(=O)n(CCc3ccc(S(N)(=O)=O)cc3)c(SCC(=O)C(C)(C)C)nc2c1	.	.	.	.	.	-22
COCCNC(=O)Cn1nc(-c2ccccc2F)ccc1=O	-7	16%	-4	-12%	3.7µM*	14
Cc1c(C(=O)N2CCC(C)CC2)c(S(=O)(=O)NCc2ccc(Cl)cc2)c(C)n1C	.	.	.	.	.	-36
Cc1cc(NCCCN2CCOCC2)n2ncc(-c3ccccc3)c2n1	78*	55%	56*	?	?	112
O=C(Cc1cccs1)NNC(=O)C12CC3CC(CC(C3)C1)C2	34	10µM*	-3	-4%	-2%	15
CCOc1ccc(NC(=O)CNC(=O)c2ccco2)cc1	16	33%	18*	-3%	?	52
Cc1ccc2c(c1N)C(=O)c1ccccc1C2=O	.	80%	.	-19%	159%	191
O=C(Nc1ccc2c(c1)OCO2)c1cc(C2CCCCN2C(=O)CCc2ccccc2)on1 (stereo unspecified)	.	.	.	.	.	6
COc1ccc(/C=N/NC(=S)Nc2ccccc2)cc1COc1ccccc1F	-4	-24%	-4	-1%	?	-35
CCOC(=O)N1CCC(NC(=O)c2cnn(-c3ccc(C)cc3)c2C2CCN(C(=O)OC(C)(C)C)CC2)CC1	.	.	.	.	.	0
Nc1nnnn1/N=C/c1ccccc1O	.	.	.	16%	.	8
O=C(NCc1ccccn1)C1CCCN(Cc2cnn(-c3ccccc3)c2-n2cccc2)C1 (stereo unspecified)	-17	?	2	-6%	1%	.
